Measured values published in the supplement of paper PMC11732987, “Enantioselective OTUD7B fragment discovery through chemoproteomics screening and high-throughput optimisation” (Communications Chemistry, 2025).

What was measured:
Assay in all cases: log2 ratio of Biotin-Ahx-Ub-VS probe labelling (fragment/DMSO); higher = less target engagement (more negative = stronger competition), active = hit call of the paper (q ≤ 0.05, log2 ratio ≤ -1)
Settings in all cases: compound concentration: 200 uM; treatment time: 3 h
[1] = target: T1, USP42 (UniProt Q9H9J4)
T1 sequence (whole entry): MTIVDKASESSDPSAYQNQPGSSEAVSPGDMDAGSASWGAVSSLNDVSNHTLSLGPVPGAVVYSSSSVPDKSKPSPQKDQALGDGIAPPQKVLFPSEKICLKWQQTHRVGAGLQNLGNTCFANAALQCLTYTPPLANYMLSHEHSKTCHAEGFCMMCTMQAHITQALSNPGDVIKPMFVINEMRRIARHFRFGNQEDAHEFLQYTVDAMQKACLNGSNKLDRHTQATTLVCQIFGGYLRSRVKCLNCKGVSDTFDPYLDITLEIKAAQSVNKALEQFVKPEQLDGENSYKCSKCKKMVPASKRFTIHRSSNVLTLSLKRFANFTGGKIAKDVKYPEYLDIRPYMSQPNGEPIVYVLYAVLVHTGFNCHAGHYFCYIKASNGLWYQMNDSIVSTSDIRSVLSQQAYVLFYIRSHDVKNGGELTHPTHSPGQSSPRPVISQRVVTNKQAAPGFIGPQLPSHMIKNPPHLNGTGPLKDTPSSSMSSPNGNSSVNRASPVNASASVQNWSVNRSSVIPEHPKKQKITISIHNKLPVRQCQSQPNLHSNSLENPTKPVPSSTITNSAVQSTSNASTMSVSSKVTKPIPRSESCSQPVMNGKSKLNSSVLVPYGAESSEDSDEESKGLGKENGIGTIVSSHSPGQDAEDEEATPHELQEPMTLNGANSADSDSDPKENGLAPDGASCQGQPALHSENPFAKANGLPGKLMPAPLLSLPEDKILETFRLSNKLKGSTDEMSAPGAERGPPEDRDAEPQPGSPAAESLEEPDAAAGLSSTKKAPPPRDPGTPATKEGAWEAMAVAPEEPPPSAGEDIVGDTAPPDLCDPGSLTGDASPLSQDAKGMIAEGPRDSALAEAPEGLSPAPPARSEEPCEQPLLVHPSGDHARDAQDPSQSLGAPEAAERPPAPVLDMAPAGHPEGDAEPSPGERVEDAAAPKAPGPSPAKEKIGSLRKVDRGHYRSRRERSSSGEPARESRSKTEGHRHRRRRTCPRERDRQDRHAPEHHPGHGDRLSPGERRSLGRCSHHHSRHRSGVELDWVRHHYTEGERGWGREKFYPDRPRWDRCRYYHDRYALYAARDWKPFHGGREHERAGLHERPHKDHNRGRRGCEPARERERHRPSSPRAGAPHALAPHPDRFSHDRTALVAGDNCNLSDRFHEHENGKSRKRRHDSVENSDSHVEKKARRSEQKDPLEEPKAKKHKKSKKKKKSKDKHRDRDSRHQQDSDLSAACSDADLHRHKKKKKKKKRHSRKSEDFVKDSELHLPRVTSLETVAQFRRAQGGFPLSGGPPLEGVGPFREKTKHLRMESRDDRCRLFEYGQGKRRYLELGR
Method in brief: (§1)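 Triplicate samples of HEK293T lysate, 495 µg each, received fragment at 200 µM or vehicle for 3 h, followed by Biotin-Ahx-Ub-VS (0.5 µM final) for 1 h. After NeutrAvidin enrichment of labelled DUBs and LysC/trypsin digestion, peptides were run by diaPASEF LC-MS/MS. The values are average log2 fragment/vehicle ratios from global-median-normalised Spectronaut label-free quantities, tested by unpaired t-test on proteins having ≥2 unique peptides.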

[2] = target: USP46 (UniProt P62068)
Method in brief: as §1

[3] = target: T2, USP47 (UniProt Q96K76)
T2 sequence (whole entry): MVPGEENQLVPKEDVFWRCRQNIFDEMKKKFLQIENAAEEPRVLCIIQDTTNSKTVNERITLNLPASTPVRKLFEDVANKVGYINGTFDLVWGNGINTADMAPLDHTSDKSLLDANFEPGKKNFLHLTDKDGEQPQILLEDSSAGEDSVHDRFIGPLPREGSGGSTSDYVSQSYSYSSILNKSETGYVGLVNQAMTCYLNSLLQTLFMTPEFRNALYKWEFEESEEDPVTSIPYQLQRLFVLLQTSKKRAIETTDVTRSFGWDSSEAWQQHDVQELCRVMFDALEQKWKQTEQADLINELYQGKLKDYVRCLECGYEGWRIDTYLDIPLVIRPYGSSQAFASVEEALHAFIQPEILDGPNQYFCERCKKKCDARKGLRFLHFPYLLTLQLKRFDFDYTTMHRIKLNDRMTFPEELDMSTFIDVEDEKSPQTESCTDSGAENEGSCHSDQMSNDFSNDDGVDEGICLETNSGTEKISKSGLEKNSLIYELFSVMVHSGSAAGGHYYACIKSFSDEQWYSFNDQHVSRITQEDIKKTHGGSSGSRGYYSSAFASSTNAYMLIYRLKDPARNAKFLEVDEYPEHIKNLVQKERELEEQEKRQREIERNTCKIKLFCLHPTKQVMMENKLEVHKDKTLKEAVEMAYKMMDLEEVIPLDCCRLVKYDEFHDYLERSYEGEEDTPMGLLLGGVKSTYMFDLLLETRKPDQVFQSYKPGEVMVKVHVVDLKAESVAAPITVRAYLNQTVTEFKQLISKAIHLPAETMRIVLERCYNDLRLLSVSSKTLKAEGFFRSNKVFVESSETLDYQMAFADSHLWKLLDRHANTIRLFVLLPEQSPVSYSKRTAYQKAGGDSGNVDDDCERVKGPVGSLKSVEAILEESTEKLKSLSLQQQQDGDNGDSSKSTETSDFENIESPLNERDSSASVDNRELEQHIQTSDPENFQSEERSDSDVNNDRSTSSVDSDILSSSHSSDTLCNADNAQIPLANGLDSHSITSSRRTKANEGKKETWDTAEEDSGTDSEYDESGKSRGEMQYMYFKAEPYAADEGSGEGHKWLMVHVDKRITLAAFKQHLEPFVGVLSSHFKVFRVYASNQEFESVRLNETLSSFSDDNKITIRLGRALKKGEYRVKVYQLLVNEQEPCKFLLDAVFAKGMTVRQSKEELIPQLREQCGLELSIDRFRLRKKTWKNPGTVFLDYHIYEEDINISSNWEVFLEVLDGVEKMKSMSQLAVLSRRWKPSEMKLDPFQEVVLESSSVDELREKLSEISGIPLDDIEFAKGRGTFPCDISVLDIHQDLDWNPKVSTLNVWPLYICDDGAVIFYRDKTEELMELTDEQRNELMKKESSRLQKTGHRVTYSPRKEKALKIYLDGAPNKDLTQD
Method in brief: as §1

[4] = target: T3, USP48 (UniProt Q86UV5)
T3 sequence (whole entry): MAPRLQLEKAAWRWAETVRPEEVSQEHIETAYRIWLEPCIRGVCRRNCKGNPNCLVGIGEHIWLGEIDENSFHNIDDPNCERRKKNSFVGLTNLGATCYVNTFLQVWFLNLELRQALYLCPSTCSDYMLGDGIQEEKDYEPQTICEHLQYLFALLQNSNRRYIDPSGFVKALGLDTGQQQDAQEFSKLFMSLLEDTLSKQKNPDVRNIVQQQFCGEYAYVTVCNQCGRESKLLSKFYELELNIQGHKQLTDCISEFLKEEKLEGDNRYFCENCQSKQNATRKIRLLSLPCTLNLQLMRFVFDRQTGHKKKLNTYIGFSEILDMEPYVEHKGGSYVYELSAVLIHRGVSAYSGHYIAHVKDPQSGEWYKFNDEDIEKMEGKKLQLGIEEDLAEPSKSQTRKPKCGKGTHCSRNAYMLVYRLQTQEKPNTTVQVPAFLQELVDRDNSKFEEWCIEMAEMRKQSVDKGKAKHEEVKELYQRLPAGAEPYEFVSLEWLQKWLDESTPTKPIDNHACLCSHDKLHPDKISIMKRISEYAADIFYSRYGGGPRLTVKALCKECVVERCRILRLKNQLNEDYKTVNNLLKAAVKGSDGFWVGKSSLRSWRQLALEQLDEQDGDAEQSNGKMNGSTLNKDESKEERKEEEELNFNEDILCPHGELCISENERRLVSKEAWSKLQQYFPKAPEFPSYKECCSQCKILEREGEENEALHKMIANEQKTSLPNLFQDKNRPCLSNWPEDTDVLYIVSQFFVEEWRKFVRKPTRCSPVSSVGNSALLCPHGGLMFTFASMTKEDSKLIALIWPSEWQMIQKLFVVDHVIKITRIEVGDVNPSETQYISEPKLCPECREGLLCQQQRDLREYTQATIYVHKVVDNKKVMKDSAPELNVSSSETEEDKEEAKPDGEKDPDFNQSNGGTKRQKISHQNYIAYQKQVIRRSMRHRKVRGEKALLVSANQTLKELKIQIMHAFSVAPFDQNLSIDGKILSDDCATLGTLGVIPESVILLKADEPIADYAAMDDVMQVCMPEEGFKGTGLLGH
Method in brief: as §1

[5] = target: T4, USP5 (UniProt P45974)
T4 sequence (whole entry): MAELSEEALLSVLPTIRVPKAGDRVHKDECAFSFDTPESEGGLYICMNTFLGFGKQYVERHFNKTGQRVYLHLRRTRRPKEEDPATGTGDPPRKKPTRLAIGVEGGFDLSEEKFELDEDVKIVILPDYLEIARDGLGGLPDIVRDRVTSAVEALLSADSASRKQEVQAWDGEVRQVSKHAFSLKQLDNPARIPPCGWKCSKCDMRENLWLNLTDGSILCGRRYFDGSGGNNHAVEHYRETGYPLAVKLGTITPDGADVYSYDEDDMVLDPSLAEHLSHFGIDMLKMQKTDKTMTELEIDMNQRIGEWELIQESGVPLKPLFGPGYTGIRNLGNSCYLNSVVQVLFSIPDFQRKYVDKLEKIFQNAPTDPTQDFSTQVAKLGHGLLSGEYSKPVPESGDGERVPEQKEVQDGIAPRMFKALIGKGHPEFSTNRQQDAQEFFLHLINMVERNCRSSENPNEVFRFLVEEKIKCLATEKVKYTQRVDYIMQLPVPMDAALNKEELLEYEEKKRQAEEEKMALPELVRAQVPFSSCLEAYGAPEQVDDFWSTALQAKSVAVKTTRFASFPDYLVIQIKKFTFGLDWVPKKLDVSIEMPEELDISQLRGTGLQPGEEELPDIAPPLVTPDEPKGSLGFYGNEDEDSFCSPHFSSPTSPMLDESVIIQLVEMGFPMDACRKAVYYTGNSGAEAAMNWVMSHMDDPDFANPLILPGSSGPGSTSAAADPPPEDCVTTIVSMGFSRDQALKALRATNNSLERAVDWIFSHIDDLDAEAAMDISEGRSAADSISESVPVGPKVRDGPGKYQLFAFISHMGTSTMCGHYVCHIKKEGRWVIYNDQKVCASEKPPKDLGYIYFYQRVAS
Method in brief: as §1

[6] = target: USP54 (UniProt Q70EL1)
Method in brief: as §1

[7] = target: USP7 (UniProt Q93009)
Method in brief: as §1

[8] = target: T5, USP8 (UniProt P40818)
T5 sequence (whole entry): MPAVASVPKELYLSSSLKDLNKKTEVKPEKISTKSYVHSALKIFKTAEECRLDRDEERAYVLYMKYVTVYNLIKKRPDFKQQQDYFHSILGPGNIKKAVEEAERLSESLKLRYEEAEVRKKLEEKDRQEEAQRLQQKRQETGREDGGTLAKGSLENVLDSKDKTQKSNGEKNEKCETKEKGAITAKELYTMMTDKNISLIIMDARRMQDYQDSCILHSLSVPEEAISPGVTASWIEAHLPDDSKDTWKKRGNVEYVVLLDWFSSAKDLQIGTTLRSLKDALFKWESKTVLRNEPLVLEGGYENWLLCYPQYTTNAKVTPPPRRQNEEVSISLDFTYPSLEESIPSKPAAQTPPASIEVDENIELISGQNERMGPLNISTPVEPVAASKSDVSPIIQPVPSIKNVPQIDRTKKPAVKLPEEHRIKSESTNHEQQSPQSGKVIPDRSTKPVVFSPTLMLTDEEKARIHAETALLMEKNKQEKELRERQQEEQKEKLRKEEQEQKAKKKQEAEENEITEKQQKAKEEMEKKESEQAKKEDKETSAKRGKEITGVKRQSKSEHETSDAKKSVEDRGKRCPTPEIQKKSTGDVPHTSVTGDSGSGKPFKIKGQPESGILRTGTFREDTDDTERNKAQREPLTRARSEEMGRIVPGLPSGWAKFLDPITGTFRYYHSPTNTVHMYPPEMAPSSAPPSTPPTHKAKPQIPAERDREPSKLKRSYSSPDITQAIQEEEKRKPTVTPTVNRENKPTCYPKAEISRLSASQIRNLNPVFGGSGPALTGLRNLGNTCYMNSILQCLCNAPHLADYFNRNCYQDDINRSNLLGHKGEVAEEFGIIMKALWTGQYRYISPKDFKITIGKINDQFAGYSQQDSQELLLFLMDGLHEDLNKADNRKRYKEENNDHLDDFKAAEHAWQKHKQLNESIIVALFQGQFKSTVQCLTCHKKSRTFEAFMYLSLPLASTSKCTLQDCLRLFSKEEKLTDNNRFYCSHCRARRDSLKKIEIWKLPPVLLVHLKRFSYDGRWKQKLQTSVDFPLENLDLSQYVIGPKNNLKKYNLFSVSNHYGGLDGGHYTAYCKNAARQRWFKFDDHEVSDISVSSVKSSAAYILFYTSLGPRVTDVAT
Method in brief: as §1

[9] = target: USP9X (UniProt Q93008)
Method in brief: as §1

[10] = target: UniProt O00487
Method in brief: as §1

Measured: log2 ratio of Biotin-Ahx-Ub-VS probe labelling

UniProt O00487, sequence (O00487 whole entry): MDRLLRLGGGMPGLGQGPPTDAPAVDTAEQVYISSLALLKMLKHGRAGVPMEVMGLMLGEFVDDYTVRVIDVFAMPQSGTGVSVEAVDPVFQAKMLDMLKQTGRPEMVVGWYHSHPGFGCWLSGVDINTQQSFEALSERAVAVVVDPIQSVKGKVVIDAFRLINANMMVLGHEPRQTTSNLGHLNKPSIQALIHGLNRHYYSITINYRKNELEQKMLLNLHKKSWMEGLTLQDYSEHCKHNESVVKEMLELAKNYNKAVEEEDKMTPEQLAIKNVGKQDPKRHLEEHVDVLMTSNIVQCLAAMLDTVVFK
USP7, sequence (Q93009 whole entry, looked up): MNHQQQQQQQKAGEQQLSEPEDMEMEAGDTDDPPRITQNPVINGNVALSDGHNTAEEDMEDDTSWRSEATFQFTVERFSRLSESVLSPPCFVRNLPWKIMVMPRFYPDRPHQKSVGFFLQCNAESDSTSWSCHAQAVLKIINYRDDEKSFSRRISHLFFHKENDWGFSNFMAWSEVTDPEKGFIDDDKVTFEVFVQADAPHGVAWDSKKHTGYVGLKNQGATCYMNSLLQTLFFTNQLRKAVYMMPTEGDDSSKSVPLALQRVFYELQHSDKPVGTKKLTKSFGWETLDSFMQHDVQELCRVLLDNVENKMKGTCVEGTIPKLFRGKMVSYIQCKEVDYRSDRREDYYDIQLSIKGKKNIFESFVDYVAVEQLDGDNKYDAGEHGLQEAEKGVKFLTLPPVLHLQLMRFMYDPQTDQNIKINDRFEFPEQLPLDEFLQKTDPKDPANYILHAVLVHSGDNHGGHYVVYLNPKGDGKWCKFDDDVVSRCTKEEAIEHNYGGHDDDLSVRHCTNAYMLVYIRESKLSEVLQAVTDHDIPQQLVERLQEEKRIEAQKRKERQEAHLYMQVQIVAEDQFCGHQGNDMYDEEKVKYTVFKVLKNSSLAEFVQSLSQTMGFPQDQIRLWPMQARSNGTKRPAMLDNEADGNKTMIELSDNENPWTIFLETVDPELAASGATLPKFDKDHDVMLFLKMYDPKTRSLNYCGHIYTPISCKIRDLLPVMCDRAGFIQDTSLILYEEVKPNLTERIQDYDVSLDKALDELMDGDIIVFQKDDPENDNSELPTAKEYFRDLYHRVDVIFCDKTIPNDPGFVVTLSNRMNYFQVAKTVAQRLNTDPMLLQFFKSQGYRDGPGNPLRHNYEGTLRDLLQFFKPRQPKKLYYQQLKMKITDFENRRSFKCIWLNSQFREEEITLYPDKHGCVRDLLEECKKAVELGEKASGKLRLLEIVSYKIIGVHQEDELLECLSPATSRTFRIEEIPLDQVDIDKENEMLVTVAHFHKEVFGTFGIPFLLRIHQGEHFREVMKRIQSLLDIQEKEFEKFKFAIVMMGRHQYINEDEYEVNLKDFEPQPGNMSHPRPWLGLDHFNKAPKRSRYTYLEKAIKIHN
USP54, sequence (Q70EL1 whole entry): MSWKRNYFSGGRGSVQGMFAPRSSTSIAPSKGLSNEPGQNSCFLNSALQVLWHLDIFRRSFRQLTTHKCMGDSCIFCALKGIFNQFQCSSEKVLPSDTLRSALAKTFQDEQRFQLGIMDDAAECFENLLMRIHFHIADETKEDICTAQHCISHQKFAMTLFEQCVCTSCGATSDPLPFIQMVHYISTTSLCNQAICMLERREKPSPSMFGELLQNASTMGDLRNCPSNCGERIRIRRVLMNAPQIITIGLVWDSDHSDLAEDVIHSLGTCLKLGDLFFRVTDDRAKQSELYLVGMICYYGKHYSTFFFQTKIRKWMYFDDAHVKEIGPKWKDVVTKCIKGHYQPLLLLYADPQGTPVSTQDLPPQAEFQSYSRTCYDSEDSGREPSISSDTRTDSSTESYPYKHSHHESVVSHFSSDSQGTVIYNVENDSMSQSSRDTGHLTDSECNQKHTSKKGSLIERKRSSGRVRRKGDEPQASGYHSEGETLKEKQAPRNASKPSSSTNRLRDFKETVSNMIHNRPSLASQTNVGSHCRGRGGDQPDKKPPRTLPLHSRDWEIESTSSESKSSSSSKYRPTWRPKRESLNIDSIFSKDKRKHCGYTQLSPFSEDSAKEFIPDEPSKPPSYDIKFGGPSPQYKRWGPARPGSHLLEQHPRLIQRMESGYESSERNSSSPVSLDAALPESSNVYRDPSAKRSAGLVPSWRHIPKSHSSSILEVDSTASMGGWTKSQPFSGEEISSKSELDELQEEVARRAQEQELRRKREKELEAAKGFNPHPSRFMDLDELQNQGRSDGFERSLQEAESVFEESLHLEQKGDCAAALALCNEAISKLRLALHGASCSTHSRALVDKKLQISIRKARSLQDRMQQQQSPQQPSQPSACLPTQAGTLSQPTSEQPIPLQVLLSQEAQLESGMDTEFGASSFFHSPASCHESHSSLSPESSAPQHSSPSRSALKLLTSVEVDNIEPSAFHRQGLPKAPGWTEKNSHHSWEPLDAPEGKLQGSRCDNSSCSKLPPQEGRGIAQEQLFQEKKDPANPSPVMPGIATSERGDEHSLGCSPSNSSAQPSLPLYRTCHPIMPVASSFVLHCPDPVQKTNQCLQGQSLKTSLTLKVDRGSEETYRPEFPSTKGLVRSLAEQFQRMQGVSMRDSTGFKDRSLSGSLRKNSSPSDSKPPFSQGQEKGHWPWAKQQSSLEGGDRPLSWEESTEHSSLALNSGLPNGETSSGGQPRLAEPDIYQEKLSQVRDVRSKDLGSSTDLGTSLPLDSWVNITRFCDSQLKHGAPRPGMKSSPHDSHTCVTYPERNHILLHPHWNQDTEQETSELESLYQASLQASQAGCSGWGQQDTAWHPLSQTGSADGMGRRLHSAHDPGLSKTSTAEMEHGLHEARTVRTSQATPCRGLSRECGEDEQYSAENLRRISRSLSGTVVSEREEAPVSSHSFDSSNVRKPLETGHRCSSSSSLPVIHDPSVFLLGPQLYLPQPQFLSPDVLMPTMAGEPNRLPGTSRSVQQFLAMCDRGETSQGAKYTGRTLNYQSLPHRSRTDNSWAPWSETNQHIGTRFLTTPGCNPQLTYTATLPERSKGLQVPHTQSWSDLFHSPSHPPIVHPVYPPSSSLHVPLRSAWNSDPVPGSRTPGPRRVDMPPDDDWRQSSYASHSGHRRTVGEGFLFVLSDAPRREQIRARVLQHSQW
USP46, sequence (P62068 whole entry): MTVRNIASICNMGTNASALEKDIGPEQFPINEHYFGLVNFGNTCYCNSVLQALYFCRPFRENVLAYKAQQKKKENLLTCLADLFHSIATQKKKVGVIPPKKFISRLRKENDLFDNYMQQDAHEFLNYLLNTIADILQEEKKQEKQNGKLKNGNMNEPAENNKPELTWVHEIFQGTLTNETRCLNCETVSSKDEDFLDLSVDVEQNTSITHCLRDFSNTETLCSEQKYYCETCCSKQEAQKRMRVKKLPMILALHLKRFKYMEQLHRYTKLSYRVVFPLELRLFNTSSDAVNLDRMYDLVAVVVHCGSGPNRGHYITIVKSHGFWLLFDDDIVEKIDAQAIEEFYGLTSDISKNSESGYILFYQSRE

O=C(CCl)Nc1nnc(CC(F)(F)F)o1
inactive: [1] -0.117 | [2] 0.083 | [3] 0.172 | [4] -0.236 | [5] 0.0095 | [6] 0.782 | [7] -0.136 | [8] -0.263 | [9] -0.134 | [10] -0.296
